# Bioassay records from PubChem BioAssay.
# In the library only some 32% were active in any assay of this set; here they are far more common.
# PostGolgi ctrl: inhibits growth of the yeast control strain; AID 738; efflux-deficient yeast background strain, growth absorbance A615, 16 h; 98,000 tested, 5% active; inhibition, % at 10 µM
# CYP2C9 activ: activators of human CYP2C9 | recombinant CYP2C9, luciferin-H conversion, luminescence; hits give high values; factor 1 = untreated enzyme, 0 = blocked | activation factor at 5 µM | 96,000 tested, 1.4% active;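 active = activation factor of 2 or more for CYP2C9 at a 5 µM dose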;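 also: 0 = sulfaphenazole-blocked wells and 1 = vehicle-only wells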
# CYP2C19 inhib: blocks human cytochrome P450 2C19; CYP2C19 Supersomes, luciferin-H EGE luminescence, 30 min; inhibition, % at 5 µM; 96,000 tested, 21% active; AID 778;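 active = CYP2C19 inhibition above a set limit at 5 µM in the primary screen, cut at about 50% in these data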;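 also: plate controls were negative control wells for no effect and 2.5 mM tranylcypromine positive control for full effect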
# Target sequence (P33261 whole entry, looked up): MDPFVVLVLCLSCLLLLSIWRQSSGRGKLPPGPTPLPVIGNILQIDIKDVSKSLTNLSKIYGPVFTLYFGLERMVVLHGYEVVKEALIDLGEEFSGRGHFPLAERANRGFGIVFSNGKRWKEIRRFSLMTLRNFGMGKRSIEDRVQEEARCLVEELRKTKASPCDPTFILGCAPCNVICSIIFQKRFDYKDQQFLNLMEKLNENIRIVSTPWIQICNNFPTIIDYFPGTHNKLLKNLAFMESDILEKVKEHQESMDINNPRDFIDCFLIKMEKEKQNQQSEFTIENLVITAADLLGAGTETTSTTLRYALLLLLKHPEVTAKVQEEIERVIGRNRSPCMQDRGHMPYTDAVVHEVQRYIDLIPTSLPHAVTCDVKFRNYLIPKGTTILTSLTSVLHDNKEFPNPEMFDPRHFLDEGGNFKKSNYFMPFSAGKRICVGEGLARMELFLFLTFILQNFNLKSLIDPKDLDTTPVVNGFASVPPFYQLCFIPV
# CYP2C19 activ: cytochrome P450 2C19 (human) activation | P33261 | recombinant CYP2C19, luciferin-H EGE luminescence; hits give high values; 0 = fully inhibited enzyme, 1 = untreated enzyme | activation factor at 5 µM | 96,000 tested, under 10 active | AID 1025;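 active = activation factor of at least 2 at 5 µM in the primary screen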;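 also: 0 = wells with 2.5 mM tranylcypromine and 1 = vehicle-only wells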
# CYP2C9 inhib: human CYP2C9 inhibition; AID 777; CYP2C9 Supersomes, luciferin-H conversion, luminescence; P11712; 96,000 tested, 20% active; inhibition, % at 5 µM;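 active = blocking of liver enzyme CYP2C9 beyond about 50% at 5 µM, limit read from the data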
# PostGolgi yeast: growth inhibition of a yeast mutant, post-Golgi transport screen. AID 739. 98,000 tested, 0.9% active. post-Golgi transport phenotypic cell assay. inhibition, % at 10 µM;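 also: yeast cells grown in 1536-well plates; yeast grown about 18 h at 30C before absorbance read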
# * = called active by the depositor; x = not tested or not shown. Rule as the data show it, unless noted: active = inhibition above about 30%; inactive = the rest.
SMILES,PostGolgi ctrl,CYP2C9 activ,CYP2C19 inhib,CYP2C19 activ,CYP2C9 inhib,PostGolgi yeast
COC(=O)c1ccc(-n2cnc(Cl)n2)c(F)c1,11.4,1,5.2,0.9,4.8,-3.3
COC(=O)C(NC(C)=O)(Nc1ccccn1)C(F)(F)F (stereo unspecified),2.5,0.5,12.0,0.9,50.3*,-0.5
CCOC(=O)/C(C#N)=C\c1cc(C)n(-c2ccccc2)c1C,25.1,0.8,21.4,0.8,21.6,-1.6
Cc1ccc(OCCC(=O)OCC(=O)Nc2ccc(Cl)cn2)cc1,-5.0,0.8,16.8,0.8,16.5,-5.7
CC(C)Cn1c(N)c(C(=O)COC(=O)c2ccncc2)c(=O)n(C)c1=O,2.2,0.5,41.9,0.6,52.6*,0.8
C/C(=N/NC(=O)c1ccc2c(c1)OCO2)c1cccc(NC(=O)C(C)(C)C)c1,0.8,0.6,3.5,1,37.6,-0.8
COc1cc2nc(=S)n3[nH]c(CCn4nc(C)cc4C)nc3c2cc1OC,-1.6,0.6,30.2,0.7,43.9,3.6
O=C(Nc1ccc(Cl)cc1Cl)C1CCC(=O)N1Cc1ccccc1Cl (stereo unspecified),13.6,0.7,50.9*,0.5,33.4,-4.7
CCOC(=O)N1CCN(S(=O)(=O)c2cc(Br)cc3c2N(C(C)=O)C(C)C3)CC1 (stereo unspecified),18.3,0.5,64.0*,0.4,49.7,-1.1
CCC(=O)Nc1cc(C(C)C)c(O)cc1C,0.0,1.1,-2.8,1,-10.7,-8.9
COc1cc(-c2nn3c(C4CCCCC4)nnc3s2)cc(OC)c1OC,18.8,0.2,21.6,0.8,83.7*,12.1
O=C(Cn1c(C(F)(F)F)nc2ccccc21)Oc1cccc(C(F)(F)F)c1,-8.7,0.8,7.5,0.9,18.8,4.7
CC1=CC(C)(C)N(C(=O)CSc2nnc(N)s2)c2c(C)cc(C)cc21,21.8,0.5,59.7*,0.4,50.3*,6.6
COc1ccc(S(=O)(=O)N2CCC(C(=O)Nc3cccc(C(C)=O)c3)CC2)cc1C,-0.4,1.8,97.3*,0,-77.5,-14.4
O=C(COc1ccc(Cl)cc1)Nc1ccccc1N1CCOCC1,9.9,1.2,25.5,0.7,-19.3,6.3
COc1cc(Br)cc2cc(C(=O)N3CCN(c4ccccn4)CC3)c(=O)oc12,12.7,0.4,74.2*,0.3,57.0*,-3.3
COc1ccc(C(NC(=O)C(C)(C)C)NC(=O)C(C)(C)C)cc1,13.3,x,x,x,x,2.5
Cn1c(N)c(N2CCCCC2)c(=O)n(CC(=O)Nc2ccc(Cl)c(Cl)c2)c1=O,0.9,0,93.7*,0.1,97.9*,-5.7
COc1ccc(-c2cc(C(=O)N3CCCc4ccccc43)no2)cc1,9.5,0.7,33.8,0.7,26.5,1.3
O=C(NCc1ccc2c(c1)OCO2)c1cc(-c2ccccc2Cl)on1,27.5,1.5,11.6,0.9,-49.2,-7.8
CCN(CC)S(=O)(=O)c1cccc(-c2nnc(SCC(=O)NCCC3=CCCCC3)n2N)c1,4.6,0.6,17.7,0.8,38.2,-1.9
CC1(C)OC(=O)C(=CNCC(=O)NCC(=O)O)C(=O)O1,12.2,0.8,18.7,0.8,18.2,-9.2
Cc1[nH]n(-c2ccccc2)c(=O)c1/C=N/Nc1nncc(-c2ccccc2)n1,4.8,0.2,59.3*,0.4,82.0*,3.9
CC(=O)NCCc1ccc(S(=O)(=O)N2CCCC2)cc1,-7.2,0.9,16.6,0.8,8.2,-4.2
COc1ccc(N2CCN(C(=O)Cc3ncc(C(F)(F)F)cc3Cl)CC2)cc1,0.6,1.3,6.1,0.9,-26.5,25.6
SMILES,PostGolgi ctrl,CYP2C9 activ,CYP2C19 inhib,CYP2C19 activ,CYP2C9 inhib,PostGolgi yeast
Cc1nn(-c2ccccc2)c2nc(N)c(C#N)c(-c3ccc(F)cc3)c12,23.4,0.2,2.2,1,84.0*,3.9
CC(NC(=O)C(=O)NN=C1CCCCCCCCCCC1)c1ccccc1 (stereo unspecified),-3.8,1,14.2,0.9,-3.0,-6.7
CCOc1cccc2sc(NC(=O)CC)nc12,5.3,0.3,18.1,0.8,74.9*,-4.2
COc1ccc(Br)cc1C1N2CC3(C)CN1CC(C)(C2)C3=O (stereo unspecified),39.1*,1.1,77.3*,0.2,-5.3,2.8
CCN(CCNC(=O)Cn1c(=O)sc2ccccc21)c1ccccc1,7.3,0.9,68.1*,0.3,5.9,-5.7
CC(=O)Nc1cccc(NC(=O)C2CCCN2C(=O)Nc2ccc(Cl)cc2)c1 (stereo unspecified),5.0,0.6,17.7,0.8,42.0,-7.3
CC(C)(C)n1nnnc1C(c1ccccn1)N(Cc1ccccc1)Cc1ccc(Cl)cc1 (stereo unspecified),16.3,0.7,5.8,0.9,31.5,4.2
CCc1cccc(OCC(=O)Nc2ccc(S(=O)(=O)Nc3onc(C)c3C)cc2)c1,11.9,0.2,6.6,0.9,79.5*,2.7
COc1ccc(NCc2nnc(SCC(=O)N3CCCc4ccccc43)o2)cc1,0.4,0.4,39.9,0.6,59.9*,4.9
O=C(CN1C(=O)c2ccccc2S1(=O)=O)NCCSc1ccccc1,6.4,0.4,79.3*,0.2,63.5*,15.4
Cc1cccc(OCCC(=O)Nc2c(C)n(C)n(-c3ccccc3)c2=O)c1,-12.3,1,-1.0,1,-3.9,1.7
O=C(CSc1nnc(-c2ccc(S(=O)(=O)N3CCCC3)cc2)n1CC1CCCO1)NC1CC1 (stereo unspecified),-2.1,1.2,-17.3,1.2,-20.2,24.7
Nc1c(NC2CCCCC2)c2ccccc2oc1=O,12.9,0.8,35.0,0.7,16.8,2.7
CCc1nc(SCC(=O)NCCc2ccccc2)c2oc3ccccc3c2n1,0.0,0.3,57.3*,0.4,67.8*,8.3
Cn1c(SCc2ccc(C#N)cc2Cl)nc2ccccc21,24.2,0.7,56.8*,0.4,32.9,-6.1
Cc1ccc(S(=O)(=O)N2CCC(C(N)=O)CC2)c(C)c1C,-1.0,1.2,29.3,0.7,-23.4,5.0
CCCCN(CC)C(=O)c1cccc(Cl)c1,4.8,0.8,70.8*,0.3,17.9,0.8
CCC(C)(C)n1nnnc1C(c1ccc(N(C)C)cc1)N1CCN(C2CCCCC2)CC1 (stereo unspecified),24.7,1.2,22.7,0.8,-20.5,7.5
CCCn1c(SCc2nc3sc(C)c(C)c3c(=O)[nH]2)nc2ccccc2c1=O,4.5,0.3,36.9,0.6,66.0*,2.7
Cc1cccc(N(CC(=O)NC2CCCCC2)C(=O)c2c(C)noc2C)c1,-2.2,0.7,2.4,1,31.8,-2.4
CS(=O)(=O)N(CCc1ccccc1)CC(=O)N1CCc2ccccc2C1,6.1,0.5,67.7*,0.3,53.7*,-6.5
Cc1ccc(-n2c(Cc3cccs3)nnc2SCC(=O)Nc2ccc(S(N)(=O)=O)cc2)cc1,6.0,0.3,63.4*,0.4,74.1*,3.6
COc1ccccc1C1/C(=C(/O)c2ccc(Cl)cc2)C(=O)C(=O)N1CCN1CCOCC1 (stereo unspecified),20.8,0.8,5.7,0.9,24.6,-1.8
NS(=O)(=O)c1ccc(NC(=O)CCc2ccccc2)cc1,5.3,0.7,1.0,1,30.8,1.9
O=C(COC(=O)c1ccco1)c1ccc2ccccc2c1,6.4,0.7,30.8,0.7,26.6,-5.3
O=C(COc1ccc(Cl)cc1Cl)NC(=O)N1CCOCC1,5.0,1.1,52.0*,0.5,-12.9,-5.8
COc1ccc(-n2c(COc3ccc4ccccc4c3)nnc2SCC(=O)NCc2ccco2)cc1,23.8,0.5,46.5,0.5,51.5*,-5.3
Fc1ccc2c(c1)C(c1ccc(N3CCOCC3)cc1)=NNC(c1cccs1)=N2,35.9*,0.2,89.7*,0.1,83.5*,-4.7
